Bioassay records: PubChem, National Center for Advancing Translational Sciences (NCATS)
An excerpt weighted towards active compounds, which were near 2.8% of everything screened.
PI5P4K alpha inh: qHTS for Inhibitors of phosphatidylinositol 5-phosphate 4-kinase (PI5P4K) | Phosphatidylinositol 5-phosphate 4-kinase type-2 alpha (Homo sapiens), P48426 | hit rate 1.2% among 330,000 | PI5P4Kalpha enzyme, ADP-Glo luminescence, 60 min; stronger effect = lower value | max response, %; active = max response of -50% or lower; inconclusive = between -30% and -50%; inactive = -30% or higher; note: value at the top dose of about 77 µM; % is set by controls: 0 for no effect and ±100 for the full control effect
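ADP-Glo luminescence end-point after a 60 min room-temperature kinase reaction. PI5P4Kalpha and substrate in HEPES pH 7.4 buffer with EGTA, 0.1% CHAPS and 5% DMSO; ATP at 5 microM final.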
WRN inhibitor: qHTS for Inhibitors of WRN Helicase | hit rate 0.46% among 360,000 | WRN helicase unwinding, fluorescent forked duplex, kinetic | Potency, µM (titrated, usually from 114 µM), for the others: top-dose activity change, negative = inhibition, hits mostly inhibitors | Bifunctional 3'-5' exonuclease/ATP-dependent helicase WRN (Homo sapiens), Q14191; note: potency is the fitted concentration of half-maximal effect; % is set by controls: 0 for no effect and ±100 for the full control effect; nearly all actives have a fitted effect of over 55% in size
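Enzyme (20 nM final) and test compound sit together 15 min at room temperature before substrate addition. Substrate is a single-forked duplex oligonucleotide (100 nM) labelled with fluorophore and quencher, with 2 mM ATP; helicase unwinding raises red fluorescence, read kinetically.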
Pol iota inh: qHTS for Inhibitors of Polymerase Iota | DNA polymerase iota (Homo sapiens), Q9UNA4 | Pol iota fluorescent replication assay, 10 min | Potency, µM (titrated, usually from 115 µM), inactives show top-dose activity, negative = inhibition, actives largely listed as inhibitors | hit rate 1% among 390,000 | AID 588590, 2011; note: potency is the fitted concentration of half-maximal effect
Target sequence (Q9UNA4 whole entry, looked up): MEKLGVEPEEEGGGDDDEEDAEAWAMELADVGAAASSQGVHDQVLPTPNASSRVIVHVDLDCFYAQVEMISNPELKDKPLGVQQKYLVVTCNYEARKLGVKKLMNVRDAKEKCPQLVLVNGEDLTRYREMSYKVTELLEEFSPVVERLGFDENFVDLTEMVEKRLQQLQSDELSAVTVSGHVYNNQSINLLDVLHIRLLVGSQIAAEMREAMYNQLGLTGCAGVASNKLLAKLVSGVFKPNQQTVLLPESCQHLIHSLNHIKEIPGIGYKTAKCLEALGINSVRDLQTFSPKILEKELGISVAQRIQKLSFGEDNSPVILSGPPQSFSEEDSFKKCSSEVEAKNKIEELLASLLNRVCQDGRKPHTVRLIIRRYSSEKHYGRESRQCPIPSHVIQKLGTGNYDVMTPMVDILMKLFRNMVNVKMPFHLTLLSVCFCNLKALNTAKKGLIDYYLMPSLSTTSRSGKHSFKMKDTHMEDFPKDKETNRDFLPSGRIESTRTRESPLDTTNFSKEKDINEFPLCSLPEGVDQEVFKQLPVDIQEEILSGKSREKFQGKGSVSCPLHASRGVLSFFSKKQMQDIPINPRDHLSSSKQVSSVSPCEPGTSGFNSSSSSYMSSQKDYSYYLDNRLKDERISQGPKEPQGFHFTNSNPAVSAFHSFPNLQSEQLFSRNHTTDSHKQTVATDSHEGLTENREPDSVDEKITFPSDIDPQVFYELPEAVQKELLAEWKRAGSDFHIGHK
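Pol iota at 10 nM preincubated 15 min with compounds at room temperature; reaction started with fluorescent substrate, 50 nM final. Fluorescence read kinetically at 0 and 10 min; buffer-only wells as negative control.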
Pol beta inh: qHTS Assay for Inhibitors of DNA Polymerase Beta; Potency, µM (top dose mostly 114 µM), for the others: at the highest dose activity change, negative = inhibition, hits mostly inhibitors; hit rate 1.3% among 340,000; P06746; Pol beta primer extension/strand displacement, fluorescence kinetic; AID 485314, 2010; note: potency is the fitted concentration of half-maximal effect; % is set by controls: 0 for no effect and ±100 for the full control effect
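Preincubation: enzyme (10 nM) with compound, 15 min, RT. Reaction: substrate added to 50 nM final. Reads: 0 and 10 min. Analysis: normalized, Hill fit.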
POLH inh: qHTS for Inhibitors of Polymerase Eta; DNA polymerase eta (Homo sapiens), Q9Y253; recombinant Pol eta, fluorescent DNA replication assay; Potency, µM (series often up to 114 µM), for inactives: at the top dose activity change, negative = inhibition, usual class: inhibitors; hit rate 1.2% among 390,000; AID 588591, 2011; note: potency is the fitted concentration of half-maximal effect; % is set by controls: 0 for no effect and ±100 for the full control effect
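Pol eta at 10 nM preincubated with compounds 15 min at room temperature; reaction started with fluorescent substrate (50 nM final) and read kinetically at 0 and 10 min.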
Pol kappa inh: qHTS for Inhibitors of Polymerase Kappa | DNA polymerase kappa (Homo sapiens), Q9UBT6 | purified Pol kappa, fluorescent DNA synthesis assay, 10 min | Potency, µM (series often up to 107 µM), for the others: at the top dose activity, negative = inhibition, usual class: inhibitors | hit rate 0.53% among 400,000 | AID 588579, 2011; note: potency is the fitted concentration of half-maximal effect; % is set by controls: 0 for no effect and ±100 for the full control effect
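Kinetic fluorescence screen: compound preincubated 15 min RT with 10 nM enzyme; 50 nM substrate (final) initiates; reads at 0/10 min.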
The depositor's hits bear a star; u = inconclusive; x = no result given; ! = repeats disagree; [ ] = remark or other dose. Unless noted, calls come from the whole dose curve; as a rule, active = well fitted curve in the direction sought with a large enough effect; inconclusive = small, poorly fitted or top-dose-only effect, or another doubt; inactive = no such curve, though single readings can be large; an effect the other way counts as inactive or inconclusive.

SMILES | PI5P4K alpha inh | WRN inhibitor | Pol iota inh | Pol beta inh | POLH inh | Pol kappa inh
CCC(Sc1nc2ncccc2o1)C(=O)Nc1cccc(C)c1 (stereo not drawn) | x | x | 28% | -2% | x | -9%
O=C(NCCCc1ccccc1)c1cccc(NC(=O)C2CC2)c1 | -4 | 5% | 27% | x | -9% | -1%
O=C(NCCn1cc(SCc2ccccc2)c2ccccc21)c1cccs1 | x | x | 89µM* | 17% | -18% | u
CN(C)S(=O)(=O)c1ccc(C(=O)NC2CC(=O)N(c3ccc4c(c3)OCCO4)C2)cc1 (stereo not drawn) | x | x | 14% | 11% | -11% | -2%[60.1 µM]
Cc1cc(SCc2ccc([N+](=O)[O-])cc2)nc(=O)[nH]1 | -59* | -6%[11.6 µM] | -1% | u | 25µM* | -14%
CN(CC(=O)Nc1cccc(F)c1)C(=O)c1ccccc1OCCOc1ccccc1 | 10 | -11% | 6% | x | -8% | -14%
O=C(c1cnccn1)N1CCC2(CCN(Cc3nccs3)CC2)CC1 | x | x | x | x | x | -6%[60.1 µM]
Cc1nn(Cc2nc(-c3cccs3)no2)c(C)c1Br | 7 | -5% | 0% | 35µM* | -13% | -1%
CC1CCN(S(=O)(=O)c2ccc(NC(=O)Cn3nnc(-c4ccccc4)n3)cc2)CC1 | x | -14% | u | 40µM* | -11% | -1%
N#C/C(=C\c1ccc(OCc2ccccc2)cc1)C(N)=O | -63* | -18% | 3% | 7% | -11% | -5%
Cn1c(CCNC(=O)c2ccccc2)nc2ccccc21 | x | -6% | 23% | -2% | -4% | 1%[60.1 µM]
CCOc1ccc(CCNCc2c(C(=O)O)n(Cc3ccc(C)cc3)c3cc(OC)ccc23)cc1 | x | x | 6% | 1% | x | -7%
O=C(NCc1ccco1)c1ccc(-c2csnn2)cc1 | -12 | 5% | u | 10µM* | -7% | -8%
O=C(O)c1cc(N/N=C/c2ccc(-c3ccc(F)cc3)o2)ccc1Cl | -3 | -28% | u | -12% | u | -14%
CN1N=C(C(C)(C)C)CC1=O | 1 | -1%[11.6 µM] | 4µM* | 4% | -14% | 3%
Cc1ccc(-c2cc(C(=O)Nc3ccc(S(=O)(=O)Nc4nccs4)cc3)c3ccccc3n2)c(C)c1 | u | -35% | u | 0%[57.1 µM] | 35µM* | -21%
CCn1cc(C(=O)N(C)Cc2ccccc2)c(=O)c2cc(S(=O)(=O)N3CCCCC3)ccc21 | x | x | 0% | 35% | -4% | -6%
CC(=O)CSc1ncnc2sc3c(c12)CCC3 | -10 | 3% | 135% | -21% | -6% | 0%
O=C(Nc1nc2ccccc2s1)c1cc(-c2ccco2)nc2ccccc12 | -16 | 50µM* | u | 0% | u | -5%
COc1ccc(C(=O)c2c(-c3ccsc3)oc3ccc(-c4ccc(OC)cc4)cc23)cc1 | 5 | 11% | 2% | x | -1% | -13%
COc1cccc2c1Oc1ncccc1N(c1ccc(C(=O)NCc3cccc(C)c3)s1)C2 | x | x | 89µM* | 27% | -13% | u
OCCC1CN(Cc2cccn2-c2ncccn2)CCN1C1CCCC1 (stereo not drawn) | 1 | -1% | 15% | 25% | 1% | -2%
Cn1c(=O)c2c([nH]c(=S)n2CCCc2ccccc2)n(C)c1=O | -94* | 7% | 2% | -18% | -3% | -8%
Cc1c(C(=O)OCC2CCCO2)[nH]c2c1C(=O)CC(c1ccco1)C2 (stereo not drawn) | -76* | 40µM* | u | 10µM* | 3.2µM* | 28µM*
COC(=O)C1=C(C)N(CCCC(=O)O)C(=O)NC1c1cccc(Cl)c1Cl (stereo not drawn) | -98* | -6% | -8% | x | -9% | 12%
SMILES | PI5P4K alpha inh | WRN inhibitor | Pol iota inh | Pol beta inh | POLH inh | Pol kappa inh
COc1ccc(OCC(=O)Nc2nnc(S(=O)(=O)N3CCCCCC3)s2)cc1 | -8 | 3%[11.6 µM] | u | -12% | u | -31%
CC(=O)Nc1cc(-c2cccnc2)cn2c(-c3cccc(C(F)(F)F)c3)cnc12 | -29 | -3% | x | x | x | x
Cc1ccc(S(=O)(=O)CCC(=O)OCC(=O)NCC(=O)Nc2c(C)cc(C)cc2C)cc1 | -6 | 6% | 9% | x | 6% | -2%
CC(C)C[C@@H](CNCC(=O)[C@H](Cc1c[nH]c2ccccc12)NC(=O)c1[nH]cnc1C(=O)N[C@@H](C)CN)NC(=O)c1nc[nH]c1C(=O)N[C@@H](CC(=O)O)C(=O)O | -62* | -8% | u | x | -15% | -14%
Cc1cc(C)c(S(=O)(=O)N2CCN(CCN3C(=O)c4cccc5cccc(c45)C3=O)CC2)cc1[N+](=O)[O-] | x | x | x | 2% | x | x
N#C/C(=N\Nc1cccc([N+](=O)[O-])c1)C(=O)c1ccc(Br)cc1 | -13 | u | u | 5% | 79µM* | -34%
Cc1ccc(NC(=O)c2ccc(NC(=O)N3CCSc4ncccc43)cc2)cc1Cl | x | x | -6% | 10% | -12% | -19%
Cc1ccccc1COc1ccc(/C=C(\C#N)C(N)=O)cc1 | 6 | -1% | 40% | 80% | 8% | -4%
CCOC(=O)C1=C(C)N(CCCC(=O)O)C(=O)NC1c1ccc2ccccc2c1 (stereo not drawn) | -75* | 4% | 23% | x | -14% | -3%
NS(=O)(=O)c1ccc(CNC(=O)/C=C/c2ccco2)cc1 | u | u | u | 22µM* | 18µM* | u
COc1ccc(N(CC(=O)Nc2ccc(C)cc2)S(=O)(=O)c2c(C)noc2C)cc1 | -5 | 3% | 8% | 12% | -19% | 2%
O=C(O)c1cc(NS(=O)(=O)c2ccc(NC3CCCCC3)c([N+](=O)[O-])c2)cc(C(=O)O)c1 | -5 | -7%[11.6 µM] | -23% | 3% | 45µM* | -41%
O=C(NCC1CCCO1)c1sc(=S)n2c1[nH]c(=O)c1ccc(C(=O)N3CCCCC3)cc12 (stereo not drawn) | x | -31% | u | -21% | -14% | -26%
CCC(CO)Oc1cc(NCc2ccc(O)cc2)c2ncn(C(C)C)c2c1 (stereo not drawn) | -4 | 3% | 3% | x | -11% | -2%
CN(Cc1ccccc1)C(=O)COC(=O)/C=C/c1ccco1 | u | -13% | u | 14µM* | u | u
COc1ccccc1N1CCN(C(=O)c2ccc(Nc3nc4ccccc4n4nnnc34)cc2)CC1 | x | x | 12% | 5% | u | 5%
Cc1ccc2nc3c(cc(S(=O)(=O)c4ccccc4)c(=N)n3Cc3ccco3)c(=O)n2c1 | -1 | -3% | -9% | 7.9µM* | 0% | -9%
O=C(NC(NC(=S)Nc1ccccc1C(=O)O)C(Cl)(Cl)Cl)c1ccccc1 (stereo not drawn) | -58* | -31%[57.1 µM] | 53% | 33% | -14% | 4%
